Compound activity (PubChem)
Sampled rows, rich in hits. Any-hit rate of the full collection: about 19%.
Cycloheximide cs = counter-screen hit for Shiga toxin inhibitors, cycloheximide. max response, %. actives 12% (n = 300,000). cell reporter, cycloheximide protein synthesis inhibition counterscreen. AID 2314; in the data active means max response mostly above about 13%, no sharp cut-off; inactive means mostly below about 14%; further: read at 38.3 µM for the half of the compounds with a filed dose; 0% is about no effect
Shiga toxin inh = inhibitors of Shiga toxin in Vero cells; Vero cells, Shiga toxin protein synthesis inhibition reporter; actives 9.2% (n = 290,000); AID 2315; inhibition, % at 38.7 µM; in the data active means inhibition mostly above about 28%, no sharp cut-off; inactive means mostly below about 43%; further: 0% is about no effect
MARV entry inh = blocks Marburg virus binding to or entry into cells; Marburg virus pseudotyped entry inhibition, cell reporter; Potency, µM (top dose mostly 37.8 µM), inactives show at the top dose activity change, negative = inhibition, most hits filed as inhibitors; actives 1.8% (n = 300,000); calls by dose curve; tested in HEK293 cells; further: potency means the concentration at half of the fitted maximal effect; on the % scale 0 is the no-effect control and ±100 the full control effect
Pf growth 48h = inhibits P. falciparum growth in the first generation, 48 h; P. falciparum luciferase growth in erythrocytes, 48 h; Potency, µM (series often up to 28.7 µM), inactives show at the highest dose activity change, negative = inhibition, most hits filed as inhibitors; actives 5.9% (n = 310,000); further: potency means the concentration at half of the fitted maximal effect; on the % scale 0 is the no-effect control and ±100 the full control effect
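In quantitative HTS format, infected erythrocytes bearing luciferase-reporter parasites were treated for a single generation at 37 C. Luminescence after adding detection reagent served as the growth measure.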
LASV entry inh = inhibitors of Lassa virus binding or cell entry. Lassa virus pseudotype entry inhibition, cell reporter. Potency, µM (doses to about 37.9 µM), inactives show top-dose activity change, negative = inhibition, usual class: inhibitors. actives 1.2% (n = 300,000); calls by dose curve; tested in HEK293 cells; further: potency means the concentration at half of the fitted maximal effect; on the % scale 0 is the no-effect control and ±100 the full control effect; nearly all actives have a fitted effect of over 50% in size
Pf growth 96h = P. falciparum growth inhibition at 96 hours; P. falciparum luciferase reporter growth, 96 h; AID 504834; actives 6.9% (n = 320,000); Potency, µM (titrated, usually from 28.7 µM), inactives show at the highest dose activity change, negative = inhibition, most hits filed as inhibitors; further: potency means the concentration at half of the fitted maximal effect; on the % scale 0 is the no-effect control and ±100 the full control effect
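Luminescence readout: decreased luciferase signal marks inhibited growth of reporter-expressing P. falciparum in infected red cells (2% hematocrit, 0.05% parasitemia final), exposed to compound two generations (96 h, 37 C, 5% CO2).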
Numbers without * were called inactive; i = inactive; u = inconclusive; x = no result shown; [ ] = another dose, or the depositor's remark. Unless noted, the call rests on the fitted dose curve; in most records, active means well fitted inhibition curve with a large enough effect; inconclusive means small, poorly fitted or top-dose-only effect, or another doubt; inactive means no such curve, though single readings can be large or run the other way.

SMILES	Cycloheximide cs	Shiga toxin inh	MARV entry inh	Pf growth 48h	LASV entry inh	Pf growth 96h
Cn1nnc(NC(=S)NC(=O)c2cccc3c(Br)cccc23)n1	1.0	-7.9	x	-3.5%	x	4.3%
C=C1C(=O)O[C@@H]2C[C@@H](C)[C@@H]3C4OC4C(=O)[C@@]3(C)[C@@H](O)[C@H]12 (some centres undefined)	-2.9	-9.5	x	3.29µM*	x	3.29µM*
COc1ccccc1N=Nc1nc(-c2ccccc2)c(-c2ccccc2)[nH]1	11.9*	-1.5	u	12.6%	u	2.33µM*
COCCn1c(-c2ccc(OC)cc2)c(-c2ccc(OC)cc2)oc1=O	-1.5	-7.0	x	8.28µM*	x	13.1µM*
CC(C)OP(=O)(c1ccc(N(C)C)cc1)C(O)c1ccncc1 (centres undefined)	1.1	2.0	-1.1%	u	5.1%	x
O=[N+]([O-])c1ccc(N=Nc2ccc(O)cc2O)cc1	31.8	26.2	u	x	10µM*	0.329µM*
Cc1ccc(NC(=O)Nc2nnc(Cc3ccc(F)cc3)s2)cc1	16.1	41.8*	u	-24.5%	-24.0%[46.1 µM]	u
CCc1ccccc1NC(=O)CN1CCN(C(=O)CNC(=O)c2ccccc2F)CC1	x	x	x	-8.4%	x	-45.4%
O=C(CN(C(=O)CNC(=O)c1cccs1)c1ccc2c(c1)OCCO2)NC1CCCC1	-0.4	-7.4	-17.8%	10.5%	0.9%	11.7%
CCc1cc(C(=O)N=Nc2c(O)[nH]c3ccc([N+](=O)[O-])cc23)c2ccccc2n1	-3.0	-10.3	-3.4%[46.1 µM]	-9.5%	u	u
Cc1ncc(CO)c(CO)c1O	x	x	x	1.9%	x	27.6%
COc1ccc2c(c1)[n+](=O)c(C(C)=O)c(C)n2[O-]	1.9	-15.0	16.4%	x	-11.7%	-8.1%
CCOC(=O)c1sc(=S)n(-c2ccc(F)c(F)c2)c1N	-1.5	12.5	9.9%	5.2%	13.2%	u
COc1ccc(OCc2cc(C(=O)NC(C)Cc3cccnc3)no2)c(Cl)c1 (centres undefined)	27.0*	38.0	x	-6.2%	x	-21.8%
O=C(NCCOc1nc(N2CCCCC2)nc(N2CCOCC2)n1)Nc1ccccc1	0.8	11.0	-4.3%	-19.1%	-14.9%	x
CCC(=O)NC(=S)Nc1cccc(NC(=O)c2ccccc2C)c1	-3.1	19.6	-0.3%	-6.6%	-11.2%	18.1%
CCCS(=O)(=O)N1CCCC(C(=O)NC2CCCC(C)C2C)C1 (centres undefined)	-3.2	-1.8	0.7%	8.4%	7.1%	u
O=c1oc(-c2cccs2)nc2scc(-c3cccs3)c12	13.6*	11.2	-6.1%	9.9%	25.2%	x
COc1ccc(C(=O)c2sc(Nc3ccccc3F)nc2N)cc1	41.4*	85.6*	x	x	x	6.5%
COc1ccc(CCn2c(N)cc(=O)[nH]c2=O)cc1OC	3.5	2.6	16.9%	15.9%	-1.1%	24.1%
CCC(=O)Nc1cccc(NC(=S)NC(=O)c2ccccc2C)c1	47.8*	71.8*	x	u	x	i
Cc1ccc(S(=O)(=O)N2CCC(C(=O)NNC(=O)c3ccccc3O)CC2)cc1	x	x	2.1%	-0.1%	1.8%	-8.2%
CCOc1ccccc1OCC(=O)Nc1ccc(OC)c(S(=O)(=O)N2CCCCC2)c1	x	x	u	u	-9.0%	11.7µM*
COc1ccc(-n2c(=S)[nH]c3sc(-c4ccccc4)cc3c2=O)c(OC)c1	-0.9	-15.5	u	15.9%	0.9%	22.8%
COc1c2c(nc3occc13)C(CC=C(C)C)(OC)C(=O)C=C2 (centres undefined)	-1.5	-7.1	6.4%	36.3%	-26.2%	6.8%
SMILES	Cycloheximide cs	Shiga toxin inh	MARV entry inh	Pf growth 48h	LASV entry inh	Pf growth 96h
Cc1cc(OCCCC(=O)N2CCCCC2)cc(C)c1Cl	12.6*	31.6*	15.7%	23.1%	4.8%	-9.4%
O=C(Nc1ccc2c(c1)OCO2)c1cc(-c2cccc(O)c2)on1	48.3*	111.1*	u	59.6%	u	50.7%
C/C=C\C=C\C(=O)N1CC2(CC(c3cccc(NC(=O)CC(c4ccccc4)c4ccccc4)c3)=NO2)C[C@H]1C(N)=O (some centres undefined)	-2.2	-4.7	x	u	x	u
O=S(=O)(c1cccc(-c2nc3ccccc3s2)c1)N1CCCC1	35.6*	35.9	u	-19.7%	-7.9%	3.1%
O=C(c1ccco1)c1coc2c1cc(O)c1ccccc12	31.6*	99.6*	17.3%	u	6.4%	u
Cc1csc(SCC(=O)Nc2cc(C(C)(C)C)nn2-c2ccccc2)n1	-3.2	-6.1	u	7.38µM*	u	u
O=C(Nc1cccc(Oc2ccc(C(=O)O)c(C(=O)O)c2)c1)c1ccc(-c2ccccc2)cc1	-0.8	-4.3	x	1.65µM*	x	56.2%
O=C(O)c1ccc(S(=O)(=O)N[C@H](Cc2ccccc2)C(=O)O)cc1	-7.0	-5.5	x	x	x	x
C#Cc1ccc([C@@H]2C=C(C(=O)OCC=C)O[C@H](OCc3ccc(CO)cc3)C2)cc1	30.8*	23.2*	x	u	x	u
Cc1nc2cc(-c3ccc(Cl)cc3)nn2c(NCCN(C)C)c1C	60.0*	80.2*	u	u	u	10.4µM*
Cc1nc(NC(=S)NC(=O)c2ccco2)sc1C(=O)N(C)C	31.6*	56.7	x	21.2%	x	5.9%
CCCc1cc(=O)[nH]c(SCC(=O)Nc2ccc(Br)cc2)n1	-2.1	-3.3	2.4%[46.1 µM]	10.4%	-3.5%	20.9%
CC(C)COC(=O)N1C(COCc2ccccc2)CCC=CS1(=O)=O (centres undefined)	14.4	22.1	x	x	x	x
O=C(Nc1ccccc1)Nc1nnc(Cc2ccc([N+](=O)[O-])cc2)s1	13.7	6.7	u	u	-4.4%	11.5%
O=C(Oc1ccc(Cl)c2ccccc12)N1CCCCC1	32.1*	71.9*	-6.7%	x	2.6%	u
CCN(CC)S(=O)(=O)c1ccc(N2CCOCC2)c(NC(=O)c2sccc2C)c1	x	x	-24.6%	x	u	x
Cc1ncoc1C(=O)Nc1ccccc1-c1ccccc1	-1.2	-19.6	3.7%	0.8%	7.0%	u
